High-throughput results (PubChem BioAssay)
TRHR enhancer: allosteric enhancers of human TRH receptor; actives 0.66% (n = 360,000); TRHR cells, fluo-8 calcium fluorescence, EC20 TRH enhancement; enhancement, % at 2 µM; in the data active means enhancement above about 30%; further: 0% is about no effect
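Enhancer read-out: after compound pinning and an initial kinetic agonist-mode read, an EC20 of TRH (10 nM final) was injected and fluo-8 calcium signal (Ex 480/Em 530) followed at 1 s/cycle for 100 cycles in TRHR-expressing cells.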
GRP78 ERSR act: inducers of ER stress response in human glioma cells; actives 0.02% (n = 420,000); AID 602332; Potency, µM, without a hit: at the top dose activation, actives largely listed as activators; U87-MG GRP78 promoter luciferase reporter, 16 h; active means well fitted activation curve with a large enough effect; further: potency means the concentration at half of the fitted maximal effect; series mostly up to about 76 µM; % of control where 0% means no effect; nearly all actives have a fitted effect of over 35% in size
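ERSR induction read as luciferase luminescence (Bright-Glo, 10 min at room temperature) in stably transfected human U87-MG glioma cells exposed to compounds for 16 h, using GRP78 as sensor.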
D1 agonist: human D1 receptor agonism. AID 504660. HEK293 T-REx D1 cells, calcium flux, agonist mode. activation, % at 2 µM. P21728. actives 1% (n = 360,000); further: 0% is about no effect
Target sequence (P21728 whole entry, looked up): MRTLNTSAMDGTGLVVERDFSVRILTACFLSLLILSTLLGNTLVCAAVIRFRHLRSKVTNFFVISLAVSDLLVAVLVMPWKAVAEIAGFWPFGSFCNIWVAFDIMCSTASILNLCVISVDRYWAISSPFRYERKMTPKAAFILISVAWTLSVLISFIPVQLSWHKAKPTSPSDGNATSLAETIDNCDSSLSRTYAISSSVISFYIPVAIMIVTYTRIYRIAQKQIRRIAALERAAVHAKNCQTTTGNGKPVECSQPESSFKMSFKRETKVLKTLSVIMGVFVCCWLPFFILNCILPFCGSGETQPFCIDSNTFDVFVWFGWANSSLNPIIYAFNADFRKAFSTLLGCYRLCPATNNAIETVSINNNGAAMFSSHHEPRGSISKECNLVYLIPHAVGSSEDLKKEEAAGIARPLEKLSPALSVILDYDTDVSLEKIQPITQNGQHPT
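Inducible HEK293 T-REx D1 cells, force-coupled to calcium signalling, were plated at 4000 cells/well with tetracycline and held overnight at 30 C. After no-wash calcium dye loading, compound-evoked calcium rise over 180 s flagged agonists.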
D1 potentiator: potentiators of human D1 dopamine receptor. AID 504651. potentiation, % at 10 µM. HEK293 TREx D1 cells, calcium flux, dopamine EC20 potentiation. actives 0.036% (n = 360,000). P21728; in the data active means potentiation above about 30%; further: 0% is about no effect
TRHR agonist: activates the human TRH receptor. P34981. TRHR cells, calcium flux fluo-8, FDSS agonist mode. activation, % at 2 µM. actives 0.18% (n = 360,000). AID 493084; further: 0% is about no effect
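In this calcium-flux screen, cells bearing human TRHR are dye-loaded with fluo-8, baselined for 10 cycles, then exposed to library compounds; positive kinetic calcium responses during the agonist phase mark hits, with TRH as control.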
D1 antag: blocks dopamine activation of the human D1 receptor; P21728; HEK293 TREx D1 cells, calcium flux, dopamine EC80; hits give low values; activity change, negative = inhibition, % at 10 µM; actives 3.2% (n = 360,000); in the data active means activity change below about -30%; further: on the % scale 0 is the no-effect control and ±100 the full control effect
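Compound effects on dopamine-evoked calcium signalling were measured in tetracycline-induced HEK293 Trex D1 cells. Dopamine at EC80 followed a 180 s compound pre-read, and fluorescence was tracked kinetically for 180 s more.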
The depositor's hits bear a star; ! = not active in a repeat. Most compounds without a hit are left out; they make up all but 4% or so of the library. Unless noted, no stated cut-off is given here; in the data, active means activation above about 30%; inactive means the rest.

What do the screens show for `N#C[C@@H]1N(Cc2ccccc2)C(=O)[C@H]2CC3C=CC21O3` (some centres not stated)?
TRHR enhancer: -4.7; GRP78 ERSR act: -4.4%; D1 agonist: 1.8; D1 potentiator: -7.7; TRHR agonist: -0.2; D1 antag: -31.7*

Results for CC1CCN(S(=O)(=O)c2cnc(Cl)c(Br)c2)CC1 ?
TRHR enhancer: 4.1; GRP78 ERSR act: -5.1%; D1 agonist: 55.5*; D1 potentiator: -6.5; TRHR agonist: -0.7; D1 antag: 3.0

Results for Cc1cc(C)cc(N=c2c([N+](=O)[O-])nn(-c3ccc(Cl)cc3)n2O)c1 ?
TRHR enhancer: 2.6; GRP78 ERSR act: -4.6%; D1 agonist: 0.0; D1 potentiator: -0.9; TRHR agonist: -0.3; D1 antag: 1.0

What do the screens show for `CC1c2ccccc2SC(CCCN(C)C)c2ccccc21` (configuration not stated)?
TRHR enhancer: 4.6; GRP78 ERSR act: 0.0%; D1 agonist: 47.9*; D1 potentiator: -1.2; TRHR agonist: 1.5; D1 antag: -47.7*

How did O=C(Nc1ccc(Br)cc1F)c1ccc2nsnc2c1 do in these assays?
TRHR enhancer: 1.9; GRP78 ERSR act: 13.4%; D1 agonist: 3.7; D1 potentiator: -4.3; TRHR agonist: 1.4; D1 antag: -33.1*

Results for CN(C)C=Nc1c(Br)cc(Br)c2nonc12 ?
TRHR enhancer: 11.1; GRP78 ERSR act: -5.1%; D1 agonist: 415.5*; D1 potentiator: 6.5; TRHR agonist: 141.3*; D1 antag: -74.3*

Results for CCc1nn(CC(=O)NCCCN2CCN(CC)CC2)c(=O)c2cc3occc3n12 ?
TRHR enhancer: 0.3; GRP78 ERSR act: -6.9%; D1 agonist: 2.4; D1 potentiator: -2.7; TRHR agonist: 0.1; D1 antag: -34.9*!

What do the screens show for `Cc1nn(-c2ccccc2)c(N)c1N=Nc1ccc2ccccc2c1`?
TRHR enhancer: -5.7; GRP78 ERSR act: inconclusive; D1 agonist: 2.8; D1 potentiator: -3.4; TRHR agonist: 0.2; D1 antag: -2.4

How did CCc1ccc(OCCCC(=O)Nc2nccs2)cc1 do in these assays?
TRHR enhancer: 1.9; GRP78 ERSR act: 9.4%; D1 agonist: 7.7; D1 potentiator: -1.4; TRHR agonist: 0.2; D1 antag: -30.2*

How did NC(=O)C[n+]1cccc(CNC(=O)c2ccc(OC(F)F)cc2)c1 do in these assays?
TRHR enhancer: -2.5; GRP78 ERSR act: -1.0%; D1 agonist: 1.2; D1 potentiator: 4.3; TRHR agonist: 1.8; D1 antag: -30.3*

Results for CC(NC(=O)CCCN1C(=O)c2ccccc2C1=O)c1ccc2c(c1)CCCC2 (configuration not stated) ?
TRHR enhancer: 1.9; GRP78 ERSR act: -3.3%; D1 agonist: 2.7; D1 potentiator: 9.2; TRHR agonist: 0.0; D1 antag: -39.5*

What do the screens show for `COc1ccc(NC(=O)CCCc2nnc3n(C)c(=O)c4sccc4n23)cc1`?
TRHR enhancer: -5.2; GRP78 ERSR act: -6.4%; D1 agonist: 1.6; D1 potentiator: -9.8; TRHR agonist: -0.1; D1 antag: -31.1*

How did Cc1ccc(SCc2nc(N)nc(Nc3ccccc3C)n2)c(C)c1 do in these assays?
TRHR enhancer: -1.2; GRP78 ERSR act: 2.0%; D1 agonist: 5.9; D1 potentiator: -0.1; TRHR agonist: -0.2; D1 antag: 9.9

How did O=C(NCc1cccc(F)c1)c1cccc(NC(=O)c2nsc3ccccc23)c1 do in these assays?
TRHR enhancer: -0.5; GRP78 ERSR act: 0.2%; D1 agonist: 5.3; D1 potentiator: -3.2; TRHR agonist: 0.3; D1 antag: 12.6

Results for O=C(CN1C(=O)c2cccc3cccc1c23)Nc1ccc2c(c1)OCO2 ?
TRHR enhancer: 30.7*; GRP78 ERSR act: -3.4%; D1 agonist: 1.4; D1 potentiator: 2.0; TRHR agonist: -1.6; D1 antag: 6.2

How did CCCCNC(=S)N=Nc1c(O)[nH]c2ccccc12 do in these assays?
TRHR enhancer: 3.4; GRP78 ERSR act: 5.5%; D1 agonist: 0.2; D1 potentiator: -10.9; TRHR agonist: 0.2; D1 antag: -31.2*

How did COc1ccc(C(=O)COC(=O)CN2C(=O)NC3(CC(C)CC(C)(C)C3)C2=O)c(OC)c1 (configuration not stated) do in these assays?
TRHR enhancer: -1.5; GRP78 ERSR act: -2.9%; D1 agonist: 2.5; D1 potentiator: -3.2; TRHR agonist: -0.6; D1 antag: -10.6

What do the screens show for `Cc1ccc(N(CC(=O)N2CCOCC2)S(=O)(=O)c2ccccc2)cc1`?
TRHR enhancer: -8.2; GRP78 ERSR act: -4.1%; D1 agonist: 0.9; D1 potentiator: -9.7; TRHR agonist: 1.3; D1 antag: -5.9

Results for CCc1ccccc1NC(=O)C1CCCN1C(=O)Nc1ccc(C)cc1 (configuration not stated) ?
TRHR enhancer: 0.9; GRP78 ERSR act: -4.3%; D1 agonist: 1.2; D1 potentiator: 2.9; TRHR agonist: -0.1; D1 antag: 2.4

How did CN(C)c1ccc(N=Cc2nc(-c3ccccc3)oc2OC(=O)c2cccc(Cl)c2)cc1 do in these assays?
TRHR enhancer: -2.2; GRP78 ERSR act: 7.4%; D1 agonist: 26.8; D1 potentiator: -0.7; TRHR agonist: 7.2; D1 antag: -32.1*

Results for CC(=O)N1N=C(c2ccc(C)cc2)OC1c1ccc(Br)cc1 (configuration not stated) ?
TRHR enhancer: 8.0; GRP78 ERSR act: 2.2%; D1 agonist: 4.1; D1 potentiator: 4.1; TRHR agonist: -0.6; D1 antag: -30.4*

Results for C[C@H](CO)N1C[C@H](C)[C@@H](CN(C)CC2CC2)Oc2c(NS(=O)(=O)c3ccc(F)cc3)cccc2C1=O ?
GRP78 ERSR act: -1.2%

Results for O=C(CNS(=O)(=O)N1CCOCC1)N/N=C/c1cccnc1 ?
TRHR enhancer: 5.7; GRP78 ERSR act: 0.8%; D1 agonist: 2.7; D1 potentiator: -0.3; TRHR agonist: 0.6; D1 antag: -2.4

What do the screens show for `Cc1ccc(C(=O)N(c2ccccn2)C(C)c2ccco2)cc1C` (configuration not stated)?
TRHR enhancer: 2.7; GRP78 ERSR act: -1.3%; D1 agonist: 1.2; D1 potentiator: 0.6; TRHR agonist: 0.2; D1 antag: -16.9

What do the screens show for `Cc1ccc(Cl)cc1NC(=S)N(CCCN1CCOCC1)Cc1ccccn1`?
TRHR enhancer: 14.1; GRP78 ERSR act: -3.6%; D1 agonist: 0.1; D1 potentiator: 0.0; TRHR agonist: 0.2; D1 antag: -74.4*
